High-throughput results as filed in PubChem BioAssay.
FEN1 inhibitor – blocks human flap endonuclease 1. Potency, µM (titrated, usually from 114 µM), actives largely listed as inhibitors. P39748. hit rate 0.35% among 390,000. AID 588795. Recombinant FEN1 flap cleavage, fluorescence, 15 min; further: nearly all actives have a fitted effect of over 65% in size
Target sequence (P39748 whole entry, looked up): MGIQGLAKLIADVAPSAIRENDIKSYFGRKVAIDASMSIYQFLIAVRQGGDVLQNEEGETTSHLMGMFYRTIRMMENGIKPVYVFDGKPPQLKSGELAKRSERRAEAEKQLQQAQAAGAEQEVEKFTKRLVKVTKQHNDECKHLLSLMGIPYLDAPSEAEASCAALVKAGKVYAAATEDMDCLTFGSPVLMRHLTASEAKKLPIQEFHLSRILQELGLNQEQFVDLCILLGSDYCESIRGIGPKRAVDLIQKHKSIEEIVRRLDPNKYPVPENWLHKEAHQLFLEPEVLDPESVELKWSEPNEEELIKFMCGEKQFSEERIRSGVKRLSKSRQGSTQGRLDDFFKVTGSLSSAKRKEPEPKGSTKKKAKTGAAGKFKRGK
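Nuclease activity of 10 nM FEN1 was measured after 15 min of room-temperature exposure to titrated compounds, by adding 50 nM flap substrate and reading plates at 0 and 15 min.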
Pol eta inh – blocks human DNA polymerase eta activity | Q9Y253 | recombinant Pol eta, fluorescent DNA replication assay | Potency, µM (top dose mostly 114 µM), hits mostly inhibitors | hit rate 1.2% among 390,000 | AID 588591
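Pol eta (10 nM) was preincubated with compounds for 15 min at room temperature, after which fluorescent replication substrate (50 nM final) was added to start the reaction. Fluorescence was read kinetically at 0 and 10 min.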
POLI inh – inhibitors of human DNA polymerase iota; hit rate 1% among 390,000; Pol iota fluorescent replication assay, 10 min; Q9UNA4; Potency, µM (series often up to 115 µM), most hits filed as inhibitors; AID 588590
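Pol iota at 10 nM preincubated 15 min with compounds at room temperature; reaction started with fluorescent substrate, 50 nM final. Fluorescence read kinetically at 0 and 10 min; buffer-only wells as negative control.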
Pol beta inh – blocks human DNA polymerase beta activity. P06746. Pol beta primer extension/strand displacement, fluorescence kinetic. Potency, µM (top dose mostly 114 µM), actives largely listed as inhibitors. hit rate 1.3% among 340,000. AID 485314
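Human Pol beta at 10 nM; strand-displacement substrate 50 nM final. Compound exposure 15 min at room temperature before start, reaction 10 min at room temperature.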
POLK inh – blocks human DNA polymerase kappa activity; Potency, µM (highest dose often 107 µM), actives largely listed as inhibitors; AID 588579; Q9UBT6; hit rate 0.53% among 400,000; purified Pol kappa, fluorescent DNA synthesis assay, 10 min
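Activity was followed as the change in fluorescence between reads at 0 and 10 min after starting the reaction with 50 nM substrate. Beforehand, 10 nM polymerase had been preincubated with compound for 15 min at room temperature.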
TDP1 inh – blocks human tyrosyl-DNA phosphodiesterase 1. Q9NUW8. recombinant TDP1, AlphaScreen DNA substrate cleavage. Potency, µM (series often up to 130 µM), usual class: inhibitors. hit rate 0.28% among 350,000; further: nearly all actives have a fitted effect of over 40% in size
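Compounds were preincubated with Tdp1 (1 nM final) for 15 min at room temperature before substrate (15 nM final) started a 5 min reaction; beads (10 ug/ml final) were then added for 10 min before AlphaScreen detection.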
Numbers stand for hits; i = inactive; ? = inconclusive; nt = no result shown; ! = a repeat was not active. In the library only some 2.4% were active in any assay of this set; here they are far more common. The call rests on the fitted dose curve; in most records, active means well fitted curve in the direction sought with a large enough effect; inconclusive means small, poorly fitted or top-dose-only effect, or another doubt; inactive means no such curve, though single readings can be large; an effect the other way counts as inactive or inconclusive.

SMILES	FEN1 inhibitor	Pol eta inh	POLI inh	Pol beta inh	POLK inh	TDP1 inh
CCCCN(CCCC)c1ccc(/C=C2\C=Cc3ccccc32)cc1	i	nt	i	nt	i	nt
COc1ccc(C2C(C(C)=O)=C(C)N=c3s/c(=C/c4ccc5c(c4)OCO5)c(=O)n32)cc1 (configuration not stated)	nt	nt	nt	11.2µM	nt	i
COc1cc(/C=C(/C(=O)O)c2ccc(-c3ccccc3)cc2)cc(OC)c1OC	i	?	i	50µM	i	i
Cc1cccc(/C(N)=N/OC(=O)CCCc2ccccc2)c1	i	i	i	i	i	56.2µM
CCc1ccc2nc(N(CCN(CC)CC)C(=O)c3ccco3)sc2c1	i	i	i	i	i	i
COc1ccc(Cn2c(SCc3ccc(C(=O)NCc4ccc(C)cc4)cc3)nc3cccnc32)cc1	?	i	79.4µM	i	i	i
CCC(=O)OC1(C)C(=O)C=C2C=C(c3ccc(C#N)cc3)OC=C2C1=O (configuration not stated)	?	44.7µM	20µM	nt	?	i
CCC(=O)Nc1cc2c3c(c1)CCN3C(=O)CC2	i	i	?	i	79.4µM	i
Cc1cccc(N2CCN(C(=O)c3noc4c3COc3ccc(C)cc3-4)CC2C)c1 (configuration not stated)	i	i	50µM!	i	?	i
CCc1ccc(NC(=O)N(Cc2c[nH]c3ccccc23)C2CCCCCC2)cc1	i	i	i	i	i	i
CC1(C)CC(=O)C2=C(C1)OC(N)=C(C#N)C2c1ccc[nH]1 (configuration not stated)	i	i	28.2µM	20µM	79.4µM	i
CCOC1=C/C(=C/c2c(N)n3nc(CC(=O)N4CCCCC4)sc3nc2=O)C=CC1=O	i	?	?	i	?	i
Cc1ccc(/C=N/NC(=O)Cc2ccc(Cl)cc2)c(O)c1	i	i	i	?	i	50.1µM
Cc1ccc2occ(CC(=O)Nc3nnc(C(C)C)s3)c2c1	i	i	79µM	i	i	i
CC1=C(C(=O)OCc2ccccc2)N2C(=O)[C@@H](NC(=O)OCc3ccccc3)[C@H]2SC1	i	nt	i	nt	i	nt
COc1cc2cc(Oc3ccc4ccc(=O)oc4c3)c(=O)oc2cc1OC(=O)C=C(C)C	nt	nt	nt	14.1µM	nt	i
CCOC(=O)c1c2c(n(-c3ccc(OC)cc3)c1C)C(=O)C(=O)c1ccccc1-2	i	3.2µM	8.9µM	nt	i	nt
COc1cc(/C=N/NC(=O)c2ccc(-c3ccccc3)cc2)cc(OC)c1OC	i	?	?	35µM	?	i
O=C(CCNS(=O)(=O)c1cccc(Cl)c1)OCC(=O)N1CCN(C(=O)c2ccco2)CC1	i	i	?	nt	i	i
Cn1c(N)c(C(=O)COC(=O)COc2cc(Cl)c(Cl)cc2Cl)c(=O)n(C)c1=O	i	i	i	nt	i	i
COc1ccc(N(C)S(=O)(=O)c2c(C)[nH]c(=O)[nH]c2=O)c(OC)c1	i	i	89µM	i	i	i
COc1ccc(-c2ccc(/C=N/N3C(=O)C4C5C=CC(C6CC56)C4C3=O)o2)c([N+](=O)[O-])c1 (configuration not stated)	i	?	i	?	i	i
C=C[C@]1(C)C=C2CCC3[C@](C)(CCC[C@@]3(C)C(=O)O)C2CC1 (some centres not stated)	i	?	i	nt	i	nt
S=c1[nH]nc(COc2ccccc2)n1/N=C/C=C/c1ccco1	i	28.2µM	?	20µM	?	nt
CC(C)(C)c1ccc(NC(=O)COC(=O)c2ccccc2OCC(=O)Nc2ccc(Br)cc2)cc1	i	nt	i	nt	i	nt
SMILES	FEN1 inhibitor	Pol eta inh	POLI inh	Pol beta inh	POLK inh	TDP1 inh
COc1ccc(C(=O)N2CCC[C@@]3(CCN(c4ccccn4)C3)C2)cc1	nt	nt	nt	nt	i	nt
Cc1ccc(S(=O)(=O)NCC(=O)N(CC(=O)NCC2CCCO2)Cc2ccco2)cc1 (configuration not stated)	i	i	i	12.6µM	i	i
COc1ccc(CCC(=O)N2CCN(S(=O)(=O)c3ccc(C)cc3)CC2)cc1	i	i	i	nt	i	i
CCOC(=O)C1=C(CS(=O)(=O)c2ccc(F)cc2)NC(=O)NC1c1ccc(O)c(O)c1 (configuration not stated)	i	?	25.1µM	?	44.7µM	i
C=CCc1cc(F)c(S(=O)(=O)N2CCN(S(=O)(=O)c3ccc4c(c3)OCCO4)CC2)cc1F	nt	nt	nt	nt	nt	i
O=C(CSc1ccsc1[N+](=O)[O-])N1CCCCCC1	i	i	?	?	i	i
CC(C)(C)N(Cc1ccccc1)C(=O)c1cccs1	i	i	i	i	i	i
CCOC1CCCC(n2cnc3c(=S)nc[nH]c32)O1 (configuration not stated)	i	18µM	?	nt	i	nt
